# Many of the other results were omitted from the sample, so hits are more common in it than they were.
# 14-3-3 PPI: modulators of 14-3-3 gamma protein binding, primary screen, biochemical, fluorescence polarization; AID 422, 2006; FP, 14-3-3gamma / TMR-pS259-Raf peptide binding; hit rate 0.19% among 160,000; inhibition, % at 40 µM; in the data active = inhibition above about 30%
# Target sequence (P61981 whole entry, looked up): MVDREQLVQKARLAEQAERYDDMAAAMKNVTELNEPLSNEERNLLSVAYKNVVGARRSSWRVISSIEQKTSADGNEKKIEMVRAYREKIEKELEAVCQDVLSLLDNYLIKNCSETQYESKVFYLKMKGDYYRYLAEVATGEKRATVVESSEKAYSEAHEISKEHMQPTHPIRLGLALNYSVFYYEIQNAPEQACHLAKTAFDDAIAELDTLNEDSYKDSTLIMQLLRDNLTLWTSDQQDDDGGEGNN
# Hits are given with their value; - = inactive; + = active, no number.
SMILES,14-3-3 PPI
O=C(CCNS(=O)(=O)c1ccc(Cl)cc1)NCc1cccnc1,-
Cc1ccc(NC(=O)c2cc(N3CCOCC3)nc3ccccc23)cc1,-
CCOC(=O)Cn1cc(C(=O)C2CC2)c2ccccc21,-
COc1ccc(NC(=O)CN2CCN(S(=O)(=O)c3ccc(Br)cc3)CC2)c(OC)c1,-
Clc1ccc(Sc2c(-c3ccccc3)nc3ncccn23)cc1,38.7
Cn1c(=O)cc(SCC(=O)NCC2COc3ccccc3O2)c2ccccc21 (centres undefined),-
CCCCCn1c2ccccc2c2nc3ccccc3nc21,-
Cc1nnc(-c2ccccc2)nn1,86.2
O=C1c2cccc3c(Cl)ccc(c23)C(=O)N1c1ccccc1,-
COCCOC(=O)C1=C(C)NC(=O)NC1c1c(OC)ncnc1OC (centres undefined),-
COc1ccc(C=Nc2ccc3nc(-c4ccccc4)[nH]c3c2)cc1OC,-
CCN(C(=O)CCN1C(=S)NC(C)(C)CC1C)c1ccc(C)c(C)c1 (centres undefined),51
O=C(Nc1cc(N=Cc2cc(Cl)ccc2O)ccc1Cl)c1ccccc1,-
COc1ccc(-c2c(C#N)c(N)n3c(nc4ccccc43)c2C#N)cc1O,-
C=CCN(c1ccccc1)S(=O)(=O)c1ccc2[nH]cc(C(=O)NCc3ccccn3)c(=O)c2c1,-
COc1cccc(Oc2coc3c(CN4CCOCC4)c(O)ccc3c2=O)c1,-
Cc1ccc2cc3cc(C(=O)NCCCN4CCC(C)CC4)oc3nc2c1,-
CCOc1ccc(-c2nc3cc(N=Cc4c(O)ccc5ccccc45)ccc3o2)cc1,-
O=C(/C=N/O)NCCCn1ccnc1,-
O=C1c2ccccc2-c2c(Nc3ccccc3)c(=O)[nH]c3cccc1c23,92
O=C1c2cccc3c(NCCCO)ccc(c23)C(=O)N1CCCO,+
COc1cccc2sc(=NC(=O)c3cc(Cl)sc3Cl)n(C)c12,-
Cc1c(NC(=O)c2ccccc2[N+](=O)[O-])c(=O)n(-c2ccccc2)n1C,-
C=CCSc1nnc2c(n1)OC(c1ccc(N(C)C)cc1)Nc1ccccc1-2 (centres undefined),38
Cc1ccc(C(=O)Nc2sc3c(c2C(=O)N2CCCCCC2)CCC3)cc1,-
SMILES,14-3-3 PPI
CN1C(=O)c2cccc(NCCCCN3C(=O)c4ccccc4C3=O)c2C1=O,-
Cc1c(C(=O)NCc2ccccn2)oc2ccc(S(=O)(=O)N3CC(C)CC(C)C3)cc12 (centres undefined),-
CC(C)OCCCNC(=O)c1cc(Nc2cccc(C(F)(F)F)c2)nc2ccccc12,-
COc1ccc(Nc2ccc3c4c(ncnc24)-c2ccccc2C3=O)cc1,-
O=C1c2ccccc2-c2onc3ccc(Nc4ccccc4)c1c23,-
O=C(CSc1nccn1-c1cccc(Cl)c1)NC1CCCCC1,-
Cc1nnc(N(C)C(=O)c2cccnc2)s1,-
Oc1c(-c2ccc(F)cc2)c2nc3ccccc3nc2c2ccccc12,53
CCCCCn1c(N)c(C#N)c2nc3ccccc3nc21,-
CCCOc1c(Br)cc(C2C3=C(CCCC3=O)N(CC)C3=C2C(=O)CCC3)cc1OCC,-
CCCSc1nnc2c(n1)OC(c1cc(OC)c(O)c(OC)c1)Nc1ccccc1-2 (centres undefined),-
CCn1c(SCC(=O)Nc2cc(NC(C)=O)ccc2OC)nnc1-c1cccnc1,-
Cc1cccn2cc(-c3cccc(NC(=O)CC(C)C)c3)nc12,-
CSc1nnc2c3ccccc3n(Cc3ccccc3)c2n1,-
O=C1c2ccc([N+](=O)[O-])c3c([N+](=O)[O-])ccc(c23)C(=O)N1c1ccc(O)cc1,43.5
N#Cc1c(N=Cc2ccc([N+](=O)[O-])s2)sc2c1CCCC2,63.0
CC(C)N1C(=O)CCC1C(=O)NCc1ccco1 (centres undefined),-
Cc1cccc(CCN=c2c([N+](=O)[O-])nn(-c3ccc4c(c3)OCCO4)n2O)c1,72
Cc1ccc(S(=O)(=O)Nc2cc(C(=O)NCc3cccnc3)ccc2N2CCCCC2)cc1,36.6
COc1ccc(NC(=O)C23CCC(C2)C(C)(C)C3=O)cc1 (centres undefined),-
O=C(c1ccco1)N1CCN(S(=O)(=O)c2ccc(Oc3ccccc3)cc2)CC1,-
COc1ccccc1N=Cc1c(O)c(C(=O)Nc2ccccc2OC)cc2ccccc12,78
O=C1c2ccccc2C(=O)c2c(Br)cccc21,-
CCCCOc1ccc(NC2=C(N3CCOCC3)C(=O)c3ccccc3C2=O)cc1,-

# Compound activity deposited in PubChem by Emory University Molecular Libraries Screening Center.
